Assay outcomes (PubChem)
In the library only some 4.1% were active in any assay of this set; here they are far more common.
TIM10 inh = growth inhibitors of TIM10 yeast strain; 1.4% of 330,000 active; inhibition, % at 10 µM; S. cerevisiae TIM10 strain growth, BacTiter-Glo luminescence, 24 h; AID 463195;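 active means inhibition of 40% or more at the single tested concentration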;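 further: wild-type TIM10 isogenic control strain grown at permissive 25 °C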
tim10-1 inh = inhibits growth of tim10-1 mutant yeast. S. cerevisiae tim10-1 ts strain growth, BacTiter-Glo, 24 h. inhibition, % at 20 µM. 2.2% of 330,000 active;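 active means inhibition of at least 40%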;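 further: mutant grown at 25 °C; 0% = DMSO wells with yeast and 100% = wells holding no yeast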
tim23-1 inh = tim23-1 yeast growth inhibition; inhibition, % at 20 µM; S. cerevisiae tim23-1 growth, BacTiter-Glo luminescence, 24 h; 1.3% of 330,000 active;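 active means growth inhibition of the mutant yeast at or above 50%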;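 further: temperature-sensitive mutant grown at 25 °C; plate controls were DMSO-treated mutant yeast for no effect and medium wells lacking yeast for full effect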
NALP3 yeast inh = inhibitors of NALP3 inflammasome in yeast. Yeast reconstituted NLRP3/ASC/caspase-1, beta-gal luminescence, 24 h. 0.39% of 330,000 active. inhibition, % at 10 µM;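 active means inhibition of 50% or more; inactive means inhibition below 50%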;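 further: plate controls were induced DMSO wells for no effect and uninduced yeast grown without galactose for full effect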
PfHsp90 yeast 2 = inhibits growth of yeast expressing Plasmodium falciparum Hsp90; S. cerevisiae expressing PfHsp90, BacTiter-Glo ATP, 48 h; yeast lacking PDR1 and PDR3 efflux regulators; 0.32% of 310,000 active; AID 504621; inhibition, % at 9.4 µM;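 active means every replicate shows inhibition above about 80%, whatever the replicate mean, limit read from the data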;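 further: 0% = DMSO neutral controls and 100% = 20 µM radicicol positive controls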
NALP1 yeast inh = blocks the NALP1 inflammasome reconstituted in yeast; S. cerevisiae NALP1/ASC/caspase-1 growth, X-gal OD620, 72 h; inhibition, % at 10 µM; 0.61% of 280,000 active; AID 2071; in the data active means inhibition mostly above about 24%, no sharp cut-off; inactive means mostly below about 32%
* marks the source's active call; other numbers are inactive results; · = not tested or not shown.

SMILES | TIM10 inh | tim10-1 inh | tim23-1 inh | NALP3 yeast inh | PfHsp90 yeast 2 | NALP1 yeast inh
CCOC(=O)C1CCN(S(=O)(=O)c2ccc3[nH]c(=O)ccc3c2)CC1 | -7 | 4 | 5 | -3 | 11 | 5
c1ccc(-c2ccc(C(c3ccccc3)n3ccnc3)cc2)cc1 (stereo not drawn) | · | · | · | · | 105* | 26
COc1cc(/C=N/Nc2nc(Nc3ccc(C)cc3)nc(-n3nc(C)cc3C)n2)cc(OC)c1OC | 18 | 19 | -24 | -2 | -115 | 42*
COc1ccc(C(c2c(C)[nH][nH]c2=O)c2c(C)[nH][nH]c2=O)cc1Br | 39 | 14 | 35 | 35 | -15 | 17
O=C1/C(=C/c2ccncc2)CCC/C1=C\c1ccncc1 | · | · | · | · | 102* | 8
O=C(OCc1nnc(-c2ccccc2)o1)c1ccc(Br)o1 | -6 | 16 | 16 | 22 | -10 | ·
Cc1ccc(/C=C2/NC(=O)N(Cc3ccc(Br)cc3)C2=O)o1 | -17 | 15 | 14 | 17 | 109* | 36
COc1ccc(-c2sc3ccccc3c2/C=C/c2ccncc2)cc1 | -71 | -110 | -45 | 7 | 106* | ·
CCOC(=O)c1c(C)n(-c2ccccc2)c2ccc(OCCN(C)C)cc12 | 7 | 24 | 14 | 12 | 19 | 44*
Cc1ccc(C(=O)OCC(=O)NCc2ccco2)cc1 | 4 | 20 | 4 | 20 | -9 | 41*
CCN1C/C(=C/c2cccc([N+](=O)[O-])c2)C(=O)/C(=C/c2cccc([N+](=O)[O-])c2)C1 | · | · | · | · | 102* | 30
CC(C)(C)c1nnc(N/N=C/c2cc(Br)ccc2O)n(N)c1=O | · | · | · | · | 105* | 94
O=C(Nc1ccccc1)Nc1ccccc1NS(=O)(=O)c1cccs1 | 1 | 5 | 7 | -5 | -1 | 24
N/C(=N\OC(=O)c1ccc2ccccc2c1)c1ccc(Br)cc1 | 13 | 28 | 9 | 1 | -20 | 20
Cc1ccc(S(=O)(=O)N2[C@@H](c3ccc(F)cc3)C(C(=O)O)=C[C@H]2CC2CCCC2)cc1 | 13 | 27 | 17 | -14 | -18 | ·
c1ccc(N2CCN(c3ccccc3)C2c2cccnc2)cc1 | -68 | -35 | -29 | 5 | -21 | 3
CC(C)Nc1cc(C(F)(F)F)nc(-c2ccccn2)n1 | -13 | 35 | -10 | 2 | · | 3
CCN(CC)CC(O)c1ccc2ccc3ccc(O)cc3c2c1 (stereo not drawn) | · | · | · | · | 23 | ·
Nc1nc(SCc2ccc(Cl)cc2Cl)n[nH]1 | 7 | 10 | 19 | 17 | -3 | 7
COC(=O)c1ccc(N=Cc2c(C(F)(F)F)[nH][nH]c2=O)cc1 | -6 | 3 | 2 | 5 | 20 | 27*
COc1ccc(C2=CC3=C(Br)C(=O)C(C)(OC(=O)C4CCCC4)C(=O)C3=CO2)cc1 (stereo not drawn) | 12 | 18 | 18 | 6 | 110* | 5
Cc1ccc(/C=C(\C#N)C(=O)NCC2CCCO2)o1 (stereo not drawn) | 9 | 7 | 14 | 13 | -9 | 15
COc1ccc(OCc2cc(C(=O)N3CCN(CC4CC4)CC3)no2)c(Cl)c1 | 5 | -11 | 23 | 18 | -5 | 28*
COc1ccc(CN(C)CC(=O)N(C)CC(=O)Nc2ccccc2Br)cc1F | 1 | 17 | 17 | 16 | -9 | ·
O=C(c1ccccc1)c1ccc(N2CCN(C(=O)c3cccc(F)c3F)CC2)c(F)c1 | 10 | 25 | 28 | 19 | 0 | 0
CCCc1nc2oc3c(NCC4CCCO4)ncnc3c2c2c1COC(C)(C)C2 (stereo not drawn) | 9 | 35 | 17 | -4 | -13 | ·
Oc1c(C(c2ccccc2)N2CCOCC2)ccc2ccccc12 (stereo not drawn) | · | · | · | · | 101* | ·
O=C(CCN1C(=O)COc2ccccc21)NCCN1CCN(c2ccccc2F)CC1 | -22 | -15 | 1 | 25 | · | 32*
COc1ccc(NC(=O)COc2nc(N(C)C)nc(N(C)C)n2)cc1 | 7 | 18 | 5 | 20 | -1 | 28*
